# Compound activity from PubChem.
# Mdm2-MdmX inh: human Mdm2/MdmX binding inhibition; hit rate 3% among 330,000; AID 485346; SaOS-2 split-luciferase Mdm2/MdmX complementation, luminescence; O15151+Q00987; inhibition, % at 8 µM;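 active = inhibition of at least 50% at 8 µM in the primary screen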
# Target sequence (O15151 whole entry, looked up): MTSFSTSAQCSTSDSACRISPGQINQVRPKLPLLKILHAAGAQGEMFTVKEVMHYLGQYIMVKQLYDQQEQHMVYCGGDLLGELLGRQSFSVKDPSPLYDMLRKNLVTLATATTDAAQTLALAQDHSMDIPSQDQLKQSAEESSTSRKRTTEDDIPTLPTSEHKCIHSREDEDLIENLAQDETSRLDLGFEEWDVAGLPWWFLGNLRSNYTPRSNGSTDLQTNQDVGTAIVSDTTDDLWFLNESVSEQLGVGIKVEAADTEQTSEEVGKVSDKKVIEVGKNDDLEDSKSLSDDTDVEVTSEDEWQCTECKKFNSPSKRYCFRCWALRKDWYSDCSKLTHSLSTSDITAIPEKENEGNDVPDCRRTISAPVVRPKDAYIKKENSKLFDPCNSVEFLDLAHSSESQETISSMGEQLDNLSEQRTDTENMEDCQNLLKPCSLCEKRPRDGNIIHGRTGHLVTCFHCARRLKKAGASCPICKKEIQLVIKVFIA
# Target sequence (Q00987 whole entry, looked up): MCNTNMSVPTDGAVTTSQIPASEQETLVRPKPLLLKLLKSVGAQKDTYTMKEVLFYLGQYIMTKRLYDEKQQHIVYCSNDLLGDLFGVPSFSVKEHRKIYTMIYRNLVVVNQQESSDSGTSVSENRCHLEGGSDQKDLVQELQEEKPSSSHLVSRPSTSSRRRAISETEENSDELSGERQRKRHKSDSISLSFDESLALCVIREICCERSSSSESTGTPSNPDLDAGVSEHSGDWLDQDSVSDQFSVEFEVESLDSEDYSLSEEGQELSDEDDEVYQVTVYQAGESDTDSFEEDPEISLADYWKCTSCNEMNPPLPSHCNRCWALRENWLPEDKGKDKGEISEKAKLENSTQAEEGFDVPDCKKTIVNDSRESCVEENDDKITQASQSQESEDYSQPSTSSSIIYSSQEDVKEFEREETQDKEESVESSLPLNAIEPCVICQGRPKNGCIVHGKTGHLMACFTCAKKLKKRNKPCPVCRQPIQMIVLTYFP
# KKLEB tox: reduces viability of KKLEB cystic fibrosis airway cells; KKLEB CF airway cells viability, ATPlite luminescence, overnight; hits give low values; cells stimulated with P. aeruginosa culture filtrate; activity change (cytotoxicity), % at 5 µM; hit rate 0.36% among 360,000;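 active = corrected activity change at or below -50% at 5 µM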
# ABHD5-PLIN5 inh: blocks binding of human ABHD5 to perilipin-5; hit rate 0.78% among 360,000; Split G. princeps luciferase complementation, luminescence, 4 h; Q00G26+Q8WTS1; AID 602281; inhibition, % at 4 µM;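 active = inhibition above the mean inhibition across every tested compound plus 3 SD, cut at about 22% in these data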;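 also: 0% = DMSO only wells and the 100% control is not disclosed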
# CF NFkB inh: cystic fibrosis NF-kB activation inhibition; KKLEB NF-kB-GFP reporter, PAF-induced, GFP fluorescence overnight; inhibition, % at 5 µM; hit rate 0.86% among 360,000; AID 588850;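 active = at least 50% inhibition at 5 µM, scaled per plate between neutral and stimulator controls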;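 also: PAF is a Pseudomonas aeruginosa culture filtrate used as stimulus; plate controls were PAF-stimulated DMSO wells for no effect and unstimulated DMSO wells for full effect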
# HIF-2a inh: HIF-2a inhibition. hit rate 0.72% among 360,000. 786-0 RCC cells HIF-2a reporter, luciferase luminescence, overnight. AID 624352. inhibition, % at 18.8 µM;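 active = inhibition of the luminescence signal of 40% or more relative to plate controls, in a single-dose primary screen at 18.75 µM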
# Peg3 promoter: inhibitors of Peg3 promoter. HeLa PEG-Prom luciferase reporter, luminescence, overnight. inhibition, % at 20 µM. hit rate 1.7% among 360,000. AID 588405;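 active = inhibition of at least 50% at 20 µM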
# Mdm2-MdmX conf: human Mdm2/MdmX binding inhibition, confirmed; AID 489028; hit rate 55% among 10,000; luminescent assay; shares compounds with Mdm2-MdmX inh; inhibition, % at 8 µM; in the data active = inhibition above about 40%
# FLuc counter: full-length luciferase inhibition in Mdm2/MdmX counter-screen. hit rate 77% among 6,200. shares compounds with Mdm2-MdmX inh. SaOS-2 full-length luciferase counterscreen, luminescence. AID 504607. inhibition, % at 8 µM;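 active = mean inhibition at 8 µM reaching about 37%, which flags the compound as non-specific, limit read from the data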;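 also: p53-null SaOS-2 cells with luciferase driven by a doxycycline-inducible promoter; compound on cells about two nights before reading with doxycycline added after day one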
# An asterisk follows results filed as active; / = not tested or not shown. Hits are enriched below; roughly 4.6% of the tested compounds scored in any of these assays.
SMILES,Mdm2-MdmX inh,KKLEB tox,ABHD5-PLIN5 inh,CF NFkB inh,HIF-2a inh,Peg3 promoter,Mdm2-MdmX conf,FLuc counter
CCCn1c2ccccc2c2cnn(CC(=O)N3CCN(C4CCCCC4)CC3)c(=O)c21,55*,-5,7,7,13,18,30,/
CCn1c(=O)cc(SCC(=O)Nc2cc(OC)c(OC)c(OC)c2)c2ccccc21,53*,-4,5,-45,-6,10,19,/
CC(=O)Nc1ccc(/C=C(\C#N)C(=O)NC2CCCCC2C)cc1 (configuration not stated),24,-20,1,-4,20,9,/,/
CCOc1ccc(NC(=NCc2ccc3c(c2)OCO3)SC2CC(=O)N(c3ccccc3)C2=O)cc1 (configuration not stated),60*,-47,-2,14,11,13,6,/
C/C=C1\NC(=O)[C@H](CC(N)=O)N(C)C(=O)C([C@@H](C)O)NC(=O)C(CCCc2ccc(OC)cc2)NC(=O)[C@H](C(C)C)NC(=O)/C(=C\C)NC(=O)[C@H](O)[C@@H](C[C@@H](O)CCCCCCC)NC(=O)[C@H](C)NC(=O)CN(C)C(=O)[C@H](CCC(N)=O)NC1=O (some centres not stated),/,7,-4,0,5,18,/,/
COc1ccc(Cc2c(-c3ccc(C#N)cc3)nc3c(Cl)cc(C(F)(F)F)cn23)c(C)c1,/,/,-1,/,13,/,/,/
COc1cc(-c2nnc3n2N=C(c2ccccc2)CS3)cc(OC)c1OC,74*,2,2,-10,3,31,69*,57*
COc1ccc2[nH]c(=O)c(CN(Cc3cccs3)S(=O)(=O)c3c(C)ccc4nsnc34)cc2c1,64*,-21,-11,97*,1,59*,68*,73*
NS(=O)(=O)c1ccc(NC(=O)/C=C/c2cn(-c3ccccc3)nc2-c2cccc(Cl)c2)cc1,50*,11,2,-12,10,12,22,/
CCCCNc1c(-c2ccc(OC)c(SC3CCCCC3)c2)nc2ccc(Cl)cn12,23,-4,-3,14,-20,14,/,/
CC(C)N=C(N)N=C(N)Nc1ccc(Cl)cc1,27,-14,4,6,-2,17,/,/
O=C(c1ccc(C#CC2(O)CCCCC2)cc1)N1CCN(C(c2ccccc2)c2ccccc2)CC1,57*,17,5,6,0,19,33,/
O=c1cc(CN2CCN(c3ccccc3)CC2)c2cc(O)c(-c3ccccc3)cc2o1,73*,15,-3,-8,8,13,10,/
CCN(CC)C(=O)CN1C(=O)/C(=C/c2ccccc2)SC1=S,63*,-16,-6,30,7,3,45*,28
Cc1ccc(-n2nc3c(=O)n(CCCC(=O)NCc4ccc(C)o4)nc(C)c3c2C)cc1,12,13,9,4,1,-3,/,/
COC(=O)COc1ccc(S(=O)(=O)Nc2ccc3c(c2)OCO3)cc1Cl,52*,2,-2,-24,23,-2,29,/
N#Cc1c(Nc2ccccc2)sc(C(=O)c2ccccc2)c1N,4,-17,-9,24,-11,-5,/,/
COc1ccc(F)cc1S(=O)(=O)N1CCc2ccccc2C1,/,-4,-4,-26,6,6,/,/
Nc1ccc(CCn2ccnc2)cc1,-5,16,5,-10,11,1,/,/
COc1cc(OC)cc(-c2c(-c3ccc(F)cc3)c3cc(-c4cnc(OC)nc4)ccc3n2C)c1,57*,-23,1,22,11,40,54*,42*
CCOc1cccc(/C=N/NC(=S)Nc2ccccc2[N+](=O)[O-])c1O,85*,-12,-11,1,48*,4,83*,49*
C#CCN(C[C@@H]1[C@@H](OC(=O)NCc2ccc(OC)c(OC)c2)[C@@H](OC(=O)NCc2ccc(OC)c(OC)c2)Cn2c(=O)n(CCCCCC)c(=O)n21)S(=O)(=O)c1ccc(C)cc1,/,-14,-4,12,8,9,/,/
Cc1nc2scc(-c3ccccc3)c2c(=O)o1,4,-14,4,-13,8,9,/,/
O=C(/C=C/c1ccco1)N1CCc2ccccc21,-172,-14,5,-30,-166,-34,/,/
COC(=O)CCn1nnc(-c2cccs2)n1,-3,-2,-10,12,2,7,/,/
SMILES,Mdm2-MdmX inh,KKLEB tox,ABHD5-PLIN5 inh,CF NFkB inh,HIF-2a inh,Peg3 promoter,Mdm2-MdmX conf,FLuc counter
COc1ccc(OC)c(S(=O)(=O)Nc2ccc(-c3ccc4nncn4n3)cc2)c1,31,-5,2,30,28,26,/,/
CCC(=O)Nc1nnc(SCC(=O)Nc2ccc3c(c2)OCCO3)s1,11,-3,6,-23,0,-18,/,/
COc1ccc(-n2nc(C(=O)NCCCN3CCCC3=O)c3c4ccccc4n(C)c3c2=O)cc1Cl,11,6,-1,-4,12,27,/,/
C[C@H]1C=CC(=O)O[C@H]1c1ccccc1,50*,4,10,33,2,31,8,/
CCc1cccc2c(N=O)c(O)[nH]c12,17,1,2,12,4,-6,/,/
Cc1cc2c(cc1C)C(c1ccccc1OC(C)C)CC(=O)N2 (configuration not stated),57*,-6,-4,13,25,24,55*,43*
O=C(Nc1nc(-c2ccccc2)c(-c2ccccc2)s1)c1ccc(S(=O)(=O)N2CCCC2)cc1,59*,0,-3,-5,-8,8,-3,/
O=C(CSc1nnnn1-c1cccc(Cl)c1)Nc1ccc2c(c1)CCC2,71*,/,/,/,/,/,37,60*
O=C(CNC(=O)c1ccccc1F)NCc1ccccn1,-1,-17,-8,-11,4,-8,/,/
Cc1ccc2nc(NC(=O)CCCc3nc4ccccc4s3)sc2c1,-12,7,-12,1,-122,-207,/,/
O=C(NCCC1=CCCCC1)c1c(O)nc2ccccn2c1=O,33,-11,4,-10,-112,-170,/,/
CCOc1ccc(/C=N/NC(=O)COc2ccccc2-c2ccccc2)cc1,51*,1,-1,-6,7,36,44*,52*
Cc1ccc(C(c2cc(Cl)c3cccnc3c2O)N2CCN(C)CC2)cc1 (configuration not stated),69*,-28,13,39,43*,37,57*,32
CCC(C)n1ncn(-c2ccc(N3CCN(c4ccc(O)cc4)CC3)cc2)c1=O (configuration not stated),-6,15,-3,2,2,22,/,/
Cc1cccc(C)c1NC(=O)COc1ccc2c(C)c(Cc3ccccc3)c(=O)oc2c1C,97*,-22,0,16,16,73*,11,/
O=C(NNC(=O)C1CCN(S(=O)(=O)c2c(Cl)cccc2Cl)CC1)c1ccccc1O,56*,-6,8,23,17,18,54*,54*
